In PubChem BioAssay AID651595 (National Center for Advancing Translational Sciences (NCATS), 2012):
Hit rate of the full screen: of about 1,100 compounds, fewer than 10 were called active. Inconclusive results (about 6%) are left out. Calls come from the whole dose curve; as a rule, active = well fitted cell-killing curve with a large enough effect; inconclusive = small, poorly fitted or top-dose-only effect; inactive = flat fitted curve, though single readings scatter. The list is a sample of the results. A call without a number means that no potency is given here.

Experiment: qHTS of Nrf2 Activators: Hit Validation in Cytotox Assay;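 note: compound exposure lasted 24 hours before the ATP readout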
Details: Cell viability counter-screen for Nrf2 activator hits; series mostly up to 46.1 µM
From the text: Many diseases have some form of oxidative stress injury and ties to inflammation, causing a host of problems for the patient. The antioxidant response element (ARE) plays an important role in alleviating the harmful effects of oxidative stress. The antioxidant response element (ARE) is a transcriptional regulatory element involved in the activation of genes coding for a number of antioxidant proteins and detoxifying enzymes. These enzymes work in concert to protect tissues from oxidative insults and chemical toxicities in human hepatocytes and immune cells. The protective effects of ARE activation are primarily triggered through Nrf2 (NF-E2-related factor) binding to and activating AREs. It is known that Nrf2 controls the production of over 250 antioxidant and detoxification proteins (Hu et al., 2006), thereby protecting tissues by increasing cellular antioxidant content and suppressing inflammatory signaling pathways. The transcription factor Nrf2 is a central link between oxidative chemicals, such as phenolic antioxidants and electrophilic compounds, and the activation of ARE. Nrf2 levels are constitutively low as a consequence of its interaction with Keap1, which targets its degradation (Zipper and Mulcahy, 2002). Electrophiles react with key cysteine residues in Keap1, releasing Nrf2 and allowing its translocation to the nucleus. Once within the nucleus, Nrf2 complexes with coactivators such as p300, and binds to the AREs to induce gene transcription of cytoprotective enzymes, resulting in the prevention of toxicity. Activation of Nrf2 protects tissues by increasing cellular antioxidant content and suppressing inflammatory signaling pathways. Identifying novel and potent Nrf2 activators by using the AREc32 cell line to detect ARE activation by small molecules will lead to the identification and development of probes to study protective pathways in multiple tissues. These specific probes are essential to study the ARE pathway, and eventually to determine whether this pathway does activate genes that could protect against a host of diseases, including cardiovascular diseases, obesity, diabetes, Alzheimer's, and Parkinson's disease.
This project's aim is to identify novel and potent Nrf2 activators by using the AREc32 cell line to detect ARE activation by small molecules, which will lead to the identification and development of probes to study the ARE pathway. Cytotoxic compounds are flagged as active, and inactivity is desired in this assay.
NIH Chemical Genomics Center [NCGC]
NIH Molecular Libraries Probe Centers Network [MLPCN]
Assay Submitter (PI): Curtis Klaassen, University of Kansas Medical Center
Cell viability after compound treatment was measured using a luciferase-coupled ATP quantitation assay (CellTiter-Glo, Promega) in AREc32_fluc cells. The change of intracellular ATP content indicates the number of metabolically competent cells after compound treatment. AREc32_fluc cells were harvested from T225 flask and resuspended in phenol red free OPTI-MEM medium with 5% FBS. Then 5 microL of 200,000 cells/ml resuspended cells was dispensed into each well of white, solid bottom, 1536-well tissue culture-treated plates using a Multidrop Combi dispenser. After overnight culture at 37 degrees C with 5% CO2, a total of 23 nL of compounds at 7 selected concentrations from the cherry pick or positive control (40 uM stock of CDDO-IM and 2 mM of tBHQ) in DMSO was transferred to each well of the assay plate using a pintool (Kalypsys, San Diego, CA), and the plates were further incubated at 37 degrees C with 5% CO2 for 24 hours. After that, 4 microL of CellTilter-GloTM luminescent substrate mix (Promega) was added to each well. The plate was incubated at room temperature for 30 minutes. The plates were measured on a ViewLux plate reader (PerkinElmer) with clear filter.
Potency is the fitted concentration of half-maximal effect.

SMILES	Potency
O=C(Cn1ncc(Cl)c(Cl)c1=O)NC1CCS(=O)(=O)C1 (configuration not stated)	inactive
O=c1[nH]c(/C=C/c2ccccc2[N+](=O)[O-])nc2ccccc12	inactive
O=C(Nc1ccccc1C(=O)NCCc1ccccc1)c1ccco1	inactive
O=C(Nc1ccccn1)Nc1ccccc1Cl	inactive
O=C(/C=C/Nc1ccc(F)c(Cl)c1)c1ccco1	inactive
NC(=O)c1oc2ccccc2c1NC(=O)c1ccccc1	inactive
CC(=NNc1ccc2ccccc2n1)c1ccccc1O	inactive
O=C(Nc1ccc(F)cc1)c1nsc(Cl)c1Cl	inactive
O=C(CSc1ccc(-c2ccco2)nn1)N1CCCC1	inactive
COC(=O)c1c(NC(=O)/C=C/C(=O)O)sc(C)c1-c1ccc(C(C)C)cc1	inactive
O=c1oc2ccc(Cl)cc2nc1/C=C(\O)c1cccs1	inactive
CC1(C)CC[C@]2(C(=O)n3ccnc3)CC[C@]3(C)[C@H](C(=O)C=C4[C@@]5(C)C=C(C#N)C(=O)C(C)(C)[C@@H]5CC[C@]43C)[C@@H]2C1	8.2 µM (active)
O=C(NC(=S)Nc1cnc2ccccc2c1)c1ccccc1	inactive
Nc1nonc1N/N=C/c1c(O)ccc2ccccc12	inactive
O=c1c2ccccc2oc2cc(Br)ccc12	inactive
Clc1ccc(C=Cc2ccccn2)cc1	inactive
COC(=O)c1ccc2nc(-c3cccc(Br)c3)c(Cc3ccccc3OC)n2c1	inactive
C=C(NC(=O)C(=C)NC(=O)c1csc(C2=NC3c4csc(n4)C4NC(=O)c5csc(n5)C(C(C)(O)C(C)O)NC(=O)C5CSC(=N5)/C(=C/C)NC(=O)C(C(C)O)NC(=O)c5csc(n5)C3(CC2)NC(=O)C(C)NC(=O)C(=C)NC(=O)C(=C)NC(=O)C(C(C)C)NC2C=Cc3c(C(C)O)cc(nc3C2O)C(=O)OC4C)n1)C(N)=O (configuration not stated)	inactive
Clc1ccc(Br)cc1-c1nc(-c2ccncc2)no1	inactive
CC(C)c1ccc(NC(=O)c2sccc2-n2cccc2)cc1	inactive
O=C(CSc1ccc(-c2ccco2)nn1)N1CCCCCC1	inactive
O=C(Nc1nnc(-c2cccs2)s1)c1cccc(F)c1	inactive
c1ccc(-c2cc3c(-n4cccc4)ncnc3o2)cc1	inactive
N#Cc1cnc2cc(-c3ccccc3)nn2c1N	inactive
O=[N+]([O-])c1ccc(/C=N/Nc2ccc3ccccc3c2)o1	inactive
O=C(N=Nc1c(O)[nH]c2ccc(Br)cc12)c1ccco1	inactive

SMILES	Potency
S=c1nc(-c2ccccc2)[nH]c2ccc(Br)cc12	inactive
Cc1ccc(-c2cc(C(F)(F)F)c(C#N)c(SCCC#N)n2)o1	inactive
Cc1cc(NC(=O)c2ccccc2)nc2c1c(=O)oc1ccccc12	inactive
COc1ccc(OC)c(C=C2CCc3ccccc3C2=O)c1	inactive
O=C(NCC1CCCO1)c1ccc([N+](=O)[O-])o1 (configuration not stated)	inactive
CC(=O)c1ccccc1NC(=O)COC(=O)/C=C/c1ccc(C)o1	inactive
Cc1ccc(Cn2c(/C=C/c3ccco3)nc3ccccc32)cc1	inactive
c1ccc2c(-c3nc4ncccc4o3)cccc2c1	inactive
Cc1ccc(O)c(NC(=O)c2cccc(NC(=O)c3ccco3)c2)c1	inactive
O=C(CSc1nc2c(sc3ccccc32)c(=O)n1-c1ccccc1)NCc1ccco1	inactive
Cc1ccc(C)c(/C=N/Nc2ccccn2)c1	inactive
CN(C)CCN(C(=O)/C=C/c1cccs1)c1nc2ccc(F)cc2s1	inactive
N#Cc1cccn1-c1nccc(-c2cccs2)n1	inactive
COC(=O)c1ccc2nc(-c3ccc(F)cc3)c(CC3CCCCC3)n2c1	inactive
C/C(=N\NC(=O)COc1ccccc1[N+](=O)[O-])c1cccs1	inactive
NC(=O)c1c(NC(=O)c2ccco2)sc2c1CCC2	inactive
O=C(Nc1ccccn1)c1csc2c1CCCC2	inactive
O=C(Nc1cc(-c2nc3ncccc3o2)ccc1Cl)c1ccco1	inactive
COc1ccc(C(C#N)=C2C=CC(=NO)C=C2)cc1	inactive
COc1ccc2oc3cc(Cl)ccc3c(=O)c2c1	inactive
O=C(Nc1cc2nn(-c3ccccc3)nc2cc1Cl)c1ccco1	inactive
O=C(NC(=S)Nc1ccc(Br)cn1)c1cccs1	inactive
O=C(NCc1ccco1)c1ccccc1-c1nc(-c2ccc(F)cc2)no1	inactive
O=Cc1c(NCc2ccco2)nc2ccccn2c1=O	inactive
COc1ccc(Cl)cc1NC(=O)C1COc2ccccc2O1 (configuration not stated)	inactive
Cc1ccc(-c2nc3cccnc3s2)cc1NC(=O)c1ccco1	inactive

SMILES	Potency
Fc1ccc2nc(Nc3nc4c(F)cc(F)cc4s3)sc2c1	inactive
NC(=S)NN=C1CSSC1	inactive
O=[N+]([O-])c1ccc(NN=Cc2ccco2)nc1	inactive
Cc1nn2c(-c3ccco3)nnc2c2ccccc12	inactive
O=C(Oc1cccc(-c2cnc3ccccc3n2)c1)c1ccco1	inactive
N#C/C(=C(/O)c1ccco1)c1nc2ccccc2[nH]1	inactive
Cc1cc(C)c(C#N)c(SCC(=O)c2cccs2)n1	inactive
Cc1ccc(NC(=O)COCc2cc(-c3cccs3)on2)cc1Cl	inactive
S=c1[nH]nc(-c2ccncc2)n1/N=C/C=C/c1ccco1	inactive
CCc1c(C)sc(NC(=O)c2ccco2)c1C#N	inactive
COc1ccc(/C(N)=N/OC(=O)c2cccc([N+](=O)[O-])c2)cc1	inactive
c1ccc(-c2cnc(-c3ccccc3)nn2)cc1	inactive
O=C(Nc1ccccc1F)c1cc(-c2ccco2)nc2ccccc12	inactive
O=C(Nc1ccccc1)N1CCn2c1nc1ccccc12	inactive
CC(=O)c1cccc(NC(=O)c2cc(Cl)sc2Cl)c1	inactive
Cn1c(SCC(=O)N/N=C/C=C\c2ccco2)nc2ccccc21	inactive
O=c1oc2ccccc2nc1/C=C(\O)c1ccc(Br)cc1	inactive
COc1ccccc1Nc1nc2ccccc2n2cnnc12	inactive
O=C1C(Cl)=C(N2CCN(c3ccccc3[N+](=O)[O-])CC2)C(=O)c2ccccc21	18.4 µM (active)
COc1ccc(Cl)cc1-c1nc(-c2ccncc2)no1	inactive
O=C(NC(=S)Nc1cc([N+](=O)[O-])ccc1Cl)c1ccccc1	inactive
Cc1[nH]c2ccccc2c1N=Nc1ccccc1F	inactive
COc1ccccc1NC(=O)/C=C\c1ccco1	inactive
CC(=O)c1sc2nc(-c3cccs3)cc(C(F)(F)F)c2c1N	inactive
O=C(NC(=S)Nc1nc(-c2ccccc2)cs1)c1cccs1	inactive
